From PubChem
AmpC inh detg = blocks E. coli AmpC beta-lactamase in detergent assay | P00811 | AmpC hydrolysis of nitrocefin, absorbance 480 nm, 0.01% Triton | Potency, µM (titrated, usually from 114 µM), for the others: at the top dose activity change, negative = inhibition, hits mostly inhibitors | 370,000 compounds, 0.041% hits;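 further: 0% = no-compound wells and -100% = no-enzyme wells; nearly all actives have a fitted effect of over 25% in size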
Target sequence (P00811 whole entry, looked up): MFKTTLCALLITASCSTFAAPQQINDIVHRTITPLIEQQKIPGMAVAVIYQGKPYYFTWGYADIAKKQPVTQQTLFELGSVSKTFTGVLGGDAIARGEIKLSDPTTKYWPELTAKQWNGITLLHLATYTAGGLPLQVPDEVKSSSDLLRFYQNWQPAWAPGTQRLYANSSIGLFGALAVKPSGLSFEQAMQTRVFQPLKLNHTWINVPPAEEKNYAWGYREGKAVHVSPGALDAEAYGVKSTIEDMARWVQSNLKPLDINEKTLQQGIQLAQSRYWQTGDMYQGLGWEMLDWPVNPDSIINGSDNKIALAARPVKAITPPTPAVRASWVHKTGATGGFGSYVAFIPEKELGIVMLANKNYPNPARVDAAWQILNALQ
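AmpC (5.3 nM in the dispensed reagent) in 20 mM phosphate pH 7.0 with 0.01% (detergent screen) or 0.0001% Triton X-100 was preincubated with compounds for 15 min at room temperature. Nitrocefin was then added from an 800 uM solution, and hydrolysis was followed at 480 nm.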
SARS PLP yeast = blocks SARS-CoV papain-like protease in a yeast assay | Potency, µM (doses to about 32.9 µM), for the others: top-dose activity, positive = growth rescue, actives largely listed as activators | S. cerevisiae expressing SARS-CoV PLpro, growth rescue | 330,000 compounds, 0.19% hits | AID 485353; calls by dose curve; further: 0% is about no effect; nearly all actives have a fitted effect of over 55% in size
AMA1 RON2 block = inhibitors of Plasmodium falciparum AMA1-RON2 interaction. AlphaScreen AMA1-biotinylated RON2 peptide binding. Potency, µM (series often up to 58.2 µM), for inactives: top-dose activity change, negative = inhibition, hits mostly inhibitors. 360,000 compounds, 0.2% hits;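 further: 0% = vehicle wells and -100% = peptide control; nearly all actives have a fitted effect of over 45% in size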
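AMA1 (3D7) with his tag at 25 nM final met compounds first, then biotinylated RON2 peptide at 25 nM; detection used donor plus acceptor beads, 10 µg/mL apiece, read by AlphaScreen after 30 min at room temperature.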
Vaccinia mCherry = vaccinia inhibition (mCherry reporter); Vaccinia virus mCherry reporter infection, fluorescence; Potency, µM (titrated, usually from 36.5 µM), inactives show top-dose activity change, negative = inhibition, most hits filed as inhibitors; 310,000 compounds, 0.63% hits; AID 720579; calls by dose curve; tested in A549 cells; further: on the % scale 0 is the no-effect control and ±100 the full control effect; nearly all actives have a fitted effect of over 35% in size
AmpC inh no detg = inhibitors of E. coli AmpC beta-lactamase without detergent | Potency, µM (titrated, usually from 57.1 µM), inactives show top-dose activity change, negative = inhibition, hits mostly inhibitors | AmpC nitrocefin hydrolysis, absorbance 480 nm, 0.0001% Triton | P00811 | 330,000 compounds, 0.52% hits;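 further: plate controls were no compound for no effect and no enzyme for full effect; nearly all actives have a fitted effect of over 20% in size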
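AmpC (5.3 nM in the dispensed reagent) in 20 mM phosphate pH 7.0 with 0.01% (detergent screen) or 0.0001% Triton X-100 was preincubated with compounds for 15 min at room temperature. Nitrocefin was then added from an 800 uM solution, and hydrolysis was followed at 480 nm.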
Vaccinia Venus = vaccinia inhibition (Venus reporter); Potency, µM (doses to about 36.5 µM), for inactives: at the top dose activity change, negative = inhibition, actives largely listed as inhibitors; 330,000 compounds, 0.46% hits; Vaccinia virus Venus reporter expression, fluorescence; calls by dose curve; tested in A549 cells; further: on the % scale 0 is the no-effect control and ±100 the full control effect; nearly all actives have a fitted effect of over 30% in size
* = called active by the depositor; i = inactive; ? = inconclusive; / = no result shown; ! = not confirmed by another sample; [ ] = dose if it differs, or a comment. Most compounds without a hit are left out; they make up all but 1.4% or so of the library. Unless noted, the call rests on the fitted dose curve; in most records, active means well fitted curve in the direction sought with a large enough effect; inconclusive means small, poorly fitted or top-dose-only effect, or another doubt; inactive means no such curve, though single readings can be large; an effect the other way counts as inactive or inconclusive. Potency means the concentration at half of the fitted maximal effect.

SMILES	AmpC inh detg	SARS PLP yeast	AMA1 RON2 block	Vaccinia mCherry	AmpC inh no detg	Vaccinia Venus
COc1ccc(C(=O)Nc2nnc(S(=O)(=O)N(C)c3ccc(C)cc3)s2)cc1	-2%	/	/	-17%	/	-19%
Cc1ccccc1/C=N/NC(=O)Cc1ccc(Cl)cc1	-2%	0%	-6%	-20%	-27%	-14%
CC1CN(CCOCCOc2ccccc2-c2ccccc2)CC(C)O1 (stereo not drawn)	-10%	-4%	14µM*	/	109%	/
COc1ccc(C[C@H]2NC[C@H](O)[C@H]2OC(C)=O)cc1	/	/	4%	0.45µM*	/	0.89µM*
Cn1cc([N+](=O)[O-])c(C(=O)Nc2cc(Oc3ccccc3)cc([N+](=O)[O-])c2)n1	-15%	-9%	14%	14µM*	-44%	?
Cc1cc2nc3s/c(=C/c4ccc(-c5ccccc5C(=O)O)o4)c(=O)n3c2cc1C	-1%	0%	-26%	i	-28%	-3%
Cc1cc(C)cc(-c2nnc(SCC(=O)N3CCN(C(=O)c4ccco4)CC3)o2)c1	-12%	5%	?	8.9µM*	103%	?
O=C1NC(=O)N(Cc2ccccc2)C(=O)/C1=C\c1ccco1	-15%	2%	?	21%	-26%[11.4 µM]	33%
COc1cc2c(NC3CCN(C)CC3)nc(N3CCCN(C)CC3)nc2cc1OCCCN(C)C	/	/	/	-24%	/	?
CCCCc1c(C)nc2c(-c3ccc(Cl)cc3)c(C)[nH]n2c1=O	-2%	/	/	11µM*	/	?
Cc1cccc(CSc2nc3ccncc3n2CC(=O)Nc2ccc(C)c(C)c2)c1	-13%	-1%	/	/	3.2µM*	/
COc1ccccc1N1C(=O)[C@@H]2[C@H](C1=O)[C@H](C(=O)c1ccc(OC(C)=O)cc1)N1N=CC=C[C@@H]21	-6%	0%	-2%	-13%	72%	1%
CC(NC(=O)c1cc(F)ccc1F)c1nnc2n1CCN(Cc1ccccc1O)CC2 (stereo not drawn)	/	/	/	-2%	/	0%
O=C(NCCN1CCOCC1)c1cnn(-c2nccc(-c3ccccc3F)n2)c1C1CC1	/	/	/	-1%	/	?
N#CCCn1cc(CNCc2cccnc2)c(-c2ccccc2)n1	/	/	/	-8%	/	-7%
COc1ccc(CNc2nc(Cl)nc3nc[nH]c23)cc1	/	/	/	3%	/	-17%
O=C(COC(=O)/C=C/c1cccc(C(F)(F)F)c1)NCc1ccc(F)cc1	1%	7%	-8%	-10%	-31%	-3%
Cc1ccc(C(=O)N2c3ccc(C)cc3C(C)(c3ccccc3)CC2(C)C)cc1 (stereo not drawn)	1%	/	/	-8%	/	-11%
CO[C@H]1[C@H](NC(=O)c2ccsc2)c2ccccc2C12CCN(Cc1cc(Cl)ccc1O)CC2	/	/	/	-28%	/	-18%
CC(C)C1C(=O)N(Cc2cn(CCC3OCCCO3)nn2)CCS(=O)(=O)N1Cc1ccc(-c2cccc(N(C)C)c2)cc1 (stereo not drawn)	/	/	-24%	-15%	/	-14%
CC1CCCCN1C(=O)COC(=O)c1ccc(S(C)(=O)=O)c([N+](=O)[O-])c1 (stereo not drawn)	/	/	/	-17%	/	-20%
CC(C)Nc1ccc(Nc2ccnc3cc4ccccc4cc23)cc1	10%	-1%	7.9µM*	?	-45%	?
N#CCC(=O)Nc1ccc(C(=O)OCC(=O)Nc2ccc3ccccc3c2)cc1	4%	-3%	18%	-24%	20µM*	-2%
CCSc1nc(-c2ccccc2)c(C#N)c(=O)[nH]1	-1%	2%	5%	-7%	2.2µM*	-6%
O=c1[nH]c(=O)n(Cc2ccc(Oc3ccccc3)cc2)cc1Br	-13%	0%	/	/	-31%	/
SMILES	AmpC inh detg	SARS PLP yeast	AMA1 RON2 block	Vaccinia mCherry	AmpC inh no detg	Vaccinia Venus
COc1ccc(NS(=O)(=O)c2c(F)cccc2F)cc1S(=O)(=O)N1CCOCC1	-4%	-3%	0%	-12%	-17%	2%
Cc1ccc(-n2nc(C)c3c(C)c(CCC(=O)NCc4ccccc4Cl)c(C)nc32)cc1	12%	/	/	-20%	/	-18%
C/C(=N\Nc1nc2ccccc2s1)c1ccc(Br)s1	8%	-5%	36%	-19%	-35%	-10%
Cc1cc(C)c(C#N)c(SCCS(=O)(=O)Cc2ccc(Cl)cc2)n1	-7%	10%	-4%	-18%[1.46 µM]	20%	-17%
CCCCC(NC(C)=O)c1nc2ccccc2[nH]1 (stereo not drawn)	8%	-6%	-2%	-13%	40µM*	2%
CN(C)c1ccc(Sc2ccc3nc(N)nc(N)c3c2)cc1	/	/	10µM*	4.5µM*	/	5µM*
COc1ccc(O)c(C(=O)c2coc(=N)c(C(=O)Nc3ccc(SC(F)F)cc3)c2)c1	5%	1%	-23%	-28%	14µM*	-19%
COc1cc(-c2cnc3ccccc3c2)cc2c1OCCN(C(=O)CCC(=O)c1ccc(F)cc1)C2	/	/	/	-8%	/	-2%
COc1cc(/C=N/Nc2cccc(C)c2)cc(Br)c1O	-1%	-4%	-3%	-5%	32µM*	0%
CS(=O)(=O)c1nc(-c2ccccc2)cc(C(F)(F)F)n1	?	-95%	-8%	14µM*	-13%	?
Cc1cccc(C(=O)NCCc2csc(C)n2)c1	-11%	-12%	3%	0%	3.5µM*	3%
Cc1[nH]c2ccccc2c1C(C#N)(C#N)C1C(=O)c2ccccc2C1=O	-6%	-3%	-28%	-27%[7.34 µM]	14µM*	13%[7.34 µM]
Cc1cc(N2CCOCC2)ccc1/C=C\[N+](=O)[O-]	-2%	-82%	0%	?	-9%	10µM*
COc1cccc(NC(=O)Nc2nc(-c3ccc(OC)c(OC)c3)cs2)c1	10%	-4%	-24%	?	7%	14µM*
Cc1ccc(-c2onc(C)c2C)cc1S(=O)(=O)Nc1cccc(Cl)c1C	-4%	/	/	-28%	/	-27%
CCOc1ccc(NC(=O)COC(=O)c2ccccc2OCC(=O)N(C)C)cc1	/	/	/	-7%	/	-12%
CCC1CN(C(=O)N2CCC(C(=O)NCCc3cc(OC)ccc3OC)CC2)c2ccccc2O1 (stereo not drawn)	6%	/	/	5%	/	-11%
Cc1csc(NC(=O)CSc2nnc(-c3ccc(S(=O)(=O)N4CCCC4)cc3)o2)n1	?	-2%	72%	3.2µM*	-6%	4.5µM*
O=C(CCl)NCCCCCCCCCNC(=O)CCl	-7%	?	19%	14µM*	-14%	5.6µM*
COc1ccc(CNC(=O)CCc2nc3cccnc3n2Cc2ccccc2)cc1	-10%	/	/	-12%	/	-9%
COC(=O)C1=C(c2ccc(-c3ccccc3)c(F)c2)C[C@@H]2CC[C@H]1N2C(=O)NC(C)C	-7%	3%	-1%	?	179%	?
COc1ccc(F)cc1S(=O)(=O)NCCc1csc2nc(-c3cccc(C)c3)nn12	3%	/	/	-9%	/	-15%
N#CCC(=N)N1CCN(c2ccccc2)CC1	0%	-5%	-8%	/	-33%	22%
COc1cc(=O)n2c(c1C(=O)N(C)Cc1cscn1)CCN(Cc1c(C)[nH]c3ccccc13)CC2	/	/	/	i	/	-7%
